Reference: PubChem BioAssay (NCATS)
Results filed as inconclusive are left out. The source made the active and inactive calls. Calls come from the whole dose curve; as a rule, active = well fitted inhibition curve with a large enough effect; inconclusive = small, poorly fitted or top-dose-only effect; inactive = flat fitted curve, though single readings scatter. Residues, ends and D or L forms follow the SMILES beside them. Peptide text beside a SMILES is read from it.

tested on: CRL-7250; assay: qHTS assay to identify novel small-molecules to repurpose for Merkel cell carcinoma treatment (AID 1296009); conditions: MCC and control cell lines, CellTiter-Glo viability, 72 h; at 44.8 µM (top of the series) unless noted; note: nearly all actives have a fitted effect of over 60% in size
Summary of the method: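 After compound transfer in DMSO, plates were kept 72 hr at 37 degree celsius. Luminescent ATP signal from CellTiter-Glo served as viability measure, normalized against DMSO and no-cell controls.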

Row | SMILES | outcome
1 | NC1CCN(c2nc3c(cc2F)c(=O)c(C(=O)O)cn3-c2ccc(F)cc2F)C1 (configuration not stated) | inactive
2 | N[C@@H](COP(=O)(O)O)C(=O)O | inactive [at 17.4 µM]
3 | O=C(Oc1ccccc1)c1ccccc1O | inactive
4 | Cc1cc(CC(=O)O)c(C)n1-c1ccc(Cl)cc1 | inactive
5 | CCO/C([O-])=N/c1c[n+](N2CCOCC2)no1 | inactive
6 | CCOc1ncc(F)c(=O)[nH]1 | inactive
7 | OC[C@H]1O[C@H](O[C@]2(CCl)O[C@H](CCl)[C@@H](O)[C@@H]2O)[C@H](O)[C@@H](O)[C@H]1Cl | inactive
8 | O=C(N[C@H](CO)[C@H](O)c1ccc([N+](=O)[O-])cc1)C(Cl)Cl | inactive
9 | O=[N+]([O-])c1cncn1CCN1CCOCC1 | inactive
10 | CCCCCCCCCCCCCCCC(=O)NCCO | inactive
11 | Cc1cc2nc3c(=O)[nH]c(=O)nc-3n(C[C@H](O)[C@H](O)[C@H](O)CO)c2cc1C | inactive [at 17.4 µM]
12 | O=C(O)c1c(O)c(-c2ccccc2)nc2ccccc12 | inactive
13 | CCC(Cc1c(I)cc(I)c(N)c1I)C(=O)O (configuration not stated) | inactive
14 | C=CCN1C[C@H](C(=O)N(CCCN(C)C)C(=O)NCC)C[C@@H]2c3cccc4[nH]cc(c34)C[C@H]21 | inactive
15 | O=C(O)Cc1ccc(OCCNC[C@H](O)c2ccccc2)cc1 | inactive
16 | COC(=O)[C@H](Cc1ccccc1)NC(=O)[C@@H](N)CC(=O)O (H-Asp-Phe-OMe) | inactive
17 | CCNC(=O)[C@@H]1CCCN1C(=O)[C@H](CCCN=C(N)N)NC(=O)[C@H](CC(C)C)NC(=O)CNC(=O)[C@H](Cc1ccc(O)cc1)NC(=O)[C@H](CO)NC(=O)[C@H](Cc1c[nH]c2ccccc12)NC(=O)[C@H](Cc1cnc[nH]1)NC(=O)[C@@H]1CCC(=O)N1 (HELM PEPTIDE1{[Glp].H.W.S.Y.G.L.R.P.[CCN[*:1]]}$$$$V2.0) | inactive
18 | CCCCOC(=O)c1ccc(N)cc1 | inactive
19 | O=C(O)c1ccccc1-c1ccc(C(F)(F)F)cc1 | inactive

Row | SMILES | outcome
20 | O=C(O)c1cc(=O)[nH]c(=O)[nH]1 | inactive
21 | NC(=O)NC1N=C([O][Al])NC1=O (configuration not stated) | inactive
22 | CCCCCCCCCCOc1cc2c(=O)c(C(=O)OCC)c[nH]c2cc1OCC | inactive [at 4.96 µM]
23 | CCOC(=O)C(O)c1ccccc1 (configuration not stated) | inactive
24 | Cc1c(C(=O)NCCO)[n+](=O)c2ccccc2n1[O-] | inactive
25 | Cc1c(C)c2c(c(C)c1O)CCC(C)(COc1ccc(CC3SC(=O)NC3=O)cc1)O2 (configuration not stated) | inactive
26 | Cc1onc(-c2ccccc2)c1-c1ccc(S(N)(=O)=O)cc1 | inactive
27 | CN(C)C(=O)COC(=O)Cc1ccc(OC(=O)c2ccc(N=C(N)N)cc2)cc1 | inactive
28 | S=P(N1CC1)(N1CC1)N1CC1 | inactive [at 92 µM]
29 | CN=C(NC#N)NCCSCc1nc[nH]c1C | inactive
30 | C[C@](N)(Cc1ccc(O)cc1)C(=O)O | inactive [at 4.96 µM]
31 | C[C@@H]1C[C@H]2[C@@H]3C[C@H](F)C4=CC(=O)C=C[C@]4(C)[C@@]3(F)[C@@H](O)C[C@]2(C)[C@@]1(O)C(=O)CO | inactive
32 | O=C(C1CCCCC1)N1CC(=O)N2CCCc3ccccc3C2C1 (configuration not stated) | inactive
33 | O=C1NCC2(CCN(CCc3ccccc3)CC2)O1 | inactive
34 | CC[N+](C)(CC)CCOC(=O)C1c2ccccc2Oc2ccccc21 | inactive
35 | Nc1ncnc2nc[nH]c12 | inactive
36 | NS(=O)(=O)c1cc(Cl)c(Cl)c(S(N)(=O)=O)c1 | inactive
37 | CCNC(=O)/C=C/c1cccc(Br)c1 | inactive
